# KCNQ2 pot = enhances the rat KCNQ2 potassium channel | O88943 | CHO-K1 KCNQ2, FluxOR thallium flux fluorescence; active compounds read high | B-score at 10 µM | 310,000 tested, 0.54% active | AID 2239;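 active = fluorescence ratio B-score at least 3 SD of library B-scores, with initial fluorescence B-score within 3 of them, cut at about 5.3 in these data; same plate scores as AID 2156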;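 also: B-score of peak minus minimum over baseline fluorescence ratio after K+ and Tl+ stimulus; positive B-score means potentiation of KCNQ2 with more thallium influx and brighter signal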
# KCNQ2 inh = blocks the rat KCNQ2 potassium channel. O88943. CHO-K1 KCNQ2, FluxOR thallium flux, 20 min; active compounds read low. B-score at 10 µM. 310,000 tested, 1.1% active;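 active = fluorescence ratio B-score at most minus 3 library SDs, with starting brightness B-score within 2 library SDs, cut at about -5.5 in these data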
# KCNQ2 block conf = rat KCNQ2 channel inhibition, confirmatory screen | shares compounds with KCNQ2 inh | KCNQ2-expressing cells, thallium flux; active compounds read low | activity change, negative = inhibition, % at 10 µM | 1,000 tested, 57% active | AID 493025
# KCNQ1 spec = selectivity of KCNQ2 inhibitors against human KCNQ1; shares compounds with KCNQ2 inh; KCNQ1-expressing cells, FluxOR thallium flux fluorescence; active compounds read low; activity change, negative = inhibition, % at 10 µM; 1,000 tested, 15% active; AID 493026;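 active = activity change at least 3 SD of negative controls below their mean in both duplicate wells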;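 also: CHO cells stably transfected with KCNQ1 and depolarized by potassium stimulus; peak minus minimum fluorescence over baseline after thallium addition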
# Target sequence (P51787 whole entry, looked up): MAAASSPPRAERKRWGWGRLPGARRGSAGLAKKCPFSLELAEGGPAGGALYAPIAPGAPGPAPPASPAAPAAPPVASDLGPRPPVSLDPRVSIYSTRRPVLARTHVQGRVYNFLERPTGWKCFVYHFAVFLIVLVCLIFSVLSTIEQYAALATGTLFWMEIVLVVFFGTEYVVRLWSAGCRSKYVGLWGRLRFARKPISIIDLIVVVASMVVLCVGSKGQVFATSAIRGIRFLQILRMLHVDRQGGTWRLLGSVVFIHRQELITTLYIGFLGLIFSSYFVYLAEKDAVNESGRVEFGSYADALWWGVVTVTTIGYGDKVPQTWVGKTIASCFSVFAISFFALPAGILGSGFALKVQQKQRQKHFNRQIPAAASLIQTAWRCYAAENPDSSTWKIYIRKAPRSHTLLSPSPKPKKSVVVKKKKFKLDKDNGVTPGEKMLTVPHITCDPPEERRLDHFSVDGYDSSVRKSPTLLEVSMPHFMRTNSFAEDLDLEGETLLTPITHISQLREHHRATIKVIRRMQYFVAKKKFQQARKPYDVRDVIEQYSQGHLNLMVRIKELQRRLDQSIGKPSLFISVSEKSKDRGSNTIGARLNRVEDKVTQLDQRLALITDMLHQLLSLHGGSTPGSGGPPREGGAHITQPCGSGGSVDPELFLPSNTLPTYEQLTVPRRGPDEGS
# CHO parental ctr = activity in parental CHO cells lacking KCNQ2 | thallium flux counter-screen; active compounds read low | 1,000 tested, 14% active | shares compounds with KCNQ2 inh | activity change, % at 10 µM
# KCNQ2 patch conf = confirmation of rat KCNQ2 potassium channel inhibitors. shares compounds with KCNQ2 inh. KCNQ2-expressing cells, automated patch clamp current. calls only at 10 µM. 550 tested, 49% active. AID 588531
# Numbers stand for hits; i = inactive; nt = not tested or not shown; + = active, no number. A selection: hits, their analogues and other compounds. The true share with any hit is near 1.6%. Unless noted, no rule for the calls is given here.
SMILES,KCNQ2 pot,KCNQ2 inh,KCNQ2 block conf,KCNQ1 spec,CHO parental ctr,others
COc1cc(-c2cc(C(=O)Nc3c(Cl)cc(Cl)cc3Cl)c3ccccc3n2)cc(OC)c1OC,i,-7.2,-25%,i,i,KCNQ2 patch conf=+
COc1cc(C2CC(=O)Nc3ccccc3S2)cc(OC)c1OC (stereo not given),i,-8.5,i,i,i,
O=C(COc1cccc2cccnc12)N/N=C/c1ccc(O)cc1,i,i,nt,nt,nt,
O=C(Nc1cccc([N+](=O)[O-])c1)NC1CCCCCCC1,nt,i,nt,nt,nt,
CC(C)=CCc1cc2c(=O)c3c(O)c4c(cc3oc2c(O)c1O)OC(C)C4(C)C (stereo not given),i,-8.6,i,i,i,
O=C(c1cn(-c2ccccc2)nc1-c1cccs1)N(CCO)Cc1ccccc1,i,-7.5,i,i,i,
CCOC(=O)c1cnc2c(F)ccc(F)c2c1Sc1ccccc1,i,-7.6,i,i,i,
CCCC(=O)OCC(=O)Nc1ccc2c(c1)OCO2,i,i,nt,nt,nt,
Clc1cccc(CN2CCSCC2)c1,nt,i,nt,nt,nt,
CC1CCCC(C)N1/N=C/c1cc(Br)cc(Br)c1O (stereo not given),nt,i,nt,nt,nt,
COc1cc(NC(=O)c2ccccc2)c(OC)cc1Cl,nt,i,nt,nt,nt,
COc1ccccc1C(=O)N/C(=N/c1nc(C)cc(C)n1)Nc1ccccc1,nt,i,nt,nt,nt,
O=C(NC1CCCC1)C(c1ccncc1)N(C(=O)Cn1nnc(-c2ccccc2F)n1)c1cccc(F)c1 (stereo not given),nt,i,nt,nt,nt,
CCOc1ccc(Cl)cc1CNCCCSc1ncccn1,nt,i,nt,nt,nt,
COc1ccc(N2Cc3ccccc3/C2=N\C(=O)Nc2ccccc2)cc1,i,-7.1,-28%,i,i,KCNQ2 patch conf=+
O=C1NC(Cc2c[nH]c3ccccc23)C(=O)N1Cc1ccccc1 (stereo not given),nt,i,nt,nt,nt,
Cn1c(SCC(=O)c2ccccc2)nnc1-c1ccc(O)cc1,i,i,nt,nt,nt,
CCOc1cccc(NC(=O)C2CC(=O)N(C)C(=Nc3ccccc3)S2)c1 (stereo not given),i,i,nt,nt,nt,
O=[N+]([O-])c1cccc2nc(-c3ccccc3)c(-c3ccccc3)nc12,i,-7.6,-28%,i,i,KCNQ2 patch conf=i
CCOC(=O)/C(C#N)=C1\CCCN1CC(N)=S,i,i,nt,nt,nt,
Cc1cccc(C)c1OCC(=O)NNC(=S)NC(=O)C1CC1,nt,i,nt,nt,nt,
O=C(NCC(c1ccco1)N1CCc2ccccc2C1)c1cccc(Br)c1 (stereo not given),i,-7.9,i,i,i,
O=C(Nc1cccs1)Nc1ccccc1Br,i,i,nt,nt,nt,
Cn1cnnc1Sc1ccc(C(=O)OCC(=O)NC2CC2)cc1[N+](=O)[O-],i,i,nt,nt,nt,
CC1CCN(C(=O)COc2ncnc3ccccc23)CC1,i,i,nt,nt,nt,
SMILES,KCNQ2 pot,KCNQ2 inh,KCNQ2 block conf,KCNQ1 spec,CHO parental ctr,others
CCC(=O)N1CCN(c2ccccc2NC(=O)COc2cccc(C)c2)CC1,i,-10,-28%,i,i,KCNQ2 patch conf=+
O=C(COn1nnc2ccc(Cl)cc21)Nc1ccc(F)cc1,nt,i,nt,nt,nt,
O=C(CCn1c(=O)[nH]c2ccsc2c1=O)N(CCc1ccccc1)Cc1ccccc1,i,-7.42,-25.5%,i,i,KCNQ2 patch conf=+
O=C(NCc1ccco1)/C(=C\c1cccs1)NC(=O)c1ccco1,i,i,nt,nt,nt,
CN(C)/C=C1/N=C(c2ccccc2)OC1=O,i,i,nt,nt,nt,
COc1cnc(-c2ccccn2)nc1N(C)c1ccccc1,nt,i,nt,nt,nt,
COc1ccccc1N1CCN(/N=C/c2cc(Br)ccc2F)CC1,i,-10.5,-17.5%,i,i,KCNQ2 patch conf=i
CCOc1c(Cl)cc(C(=O)Nc2ccccc2-c2ccccc2)cc1Cl,nt,i,nt,nt,nt,
COc1cccc(S(=O)(=O)N2CCN(Cc3ccc4c(c3)OCO4)CC2)c1,i,i,nt,nt,nt,
Cc1nn(-c2ccccc2)c2ncc(C(=O)c3cc(Cl)ccc3O)cc12,nt,i,nt,nt,nt,
CC(C)c1ccc2oc(=O)cc(CN3CCOCC3)c2c1,nt,i,nt,nt,nt,
Fc1ccc(-c2csc(N3CCC(c4ccccc4)C3)n2)cc1 (stereo not given),i,-9.5,i,i,i,
CCOc1cc(N2CCOCC2)c(OCC)cc1NC(=O)CN1C(=O)NC(Cc2ccccc2)C1=O (stereo not given),nt,i,nt,nt,nt,
O=C(NC(NCC1CCCO1)C(Cl)(Cl)Cl)c1cccc2ccccc12 (stereo not given),i,-8.6,i,i,i,
CCOC(=O)C1=C(CN2CCN(C(=O)c3ccco3)CC2)NC(=O)NC1c1ccc(F)cc1 (stereo not given),nt,i,nt,nt,nt,
